The sample as a whole holds a higher share of hits than the screen did.
S aureus helic = S. aureus DNA helicase inhibition; purified S. aureus helicase, fluorescence unwinding assay; inhibition, % (no concentration beside the values); 120,000 compounds, 0.05% hits; AID 485395; in the data active = inhibition above about 25%, passing the limit was not always enough;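 also: 0% = mean of negative control wells and 100% = mean of positive control wells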
Sa growth 42C = S. aureus growth inhibition. S. aureus RN4220 growth, OD600, 20 h, 42 °C; active compounds read low. relative growth, % (concentration not given with the values). 170,000 compounds, 0.53% hits. AID 720641;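 active = relative growth at most 50% at the other temperature and 20+ points below 30 °C, or under 10% at both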
* marks the source's active call; other numbers are inactive results; · = no result shown.

SMILES	S aureus helic	Sa growth 42C
COc1ccccc1C(=O)Nc1sc2c(c1C(N)=O)CCC2	6	111
Cc1nc(-c2ccccn2)nc(SCC(=O)c2ccccc2)c1Cl	·	106
CC(C)(C)c1ccc(OCNC(=S)NC(=O)c2cncc(Br)c2)cc1	2	97
NNc1nnc(-c2ccccc2)c(-c2ccccc2)n1	23	31
O=c1[nH]nc(SCc2ccc(Cl)cc2Cl)c(=O)[nH]1	-10	90
Cc1cccc(Nc2nc3nonc3nc2Cl)c1	8	-0.4*
NC(=O)c1ccc(-c2cccc(C(F)(F)F)c2)o1	8	95
COc1cc2nc(N(C)C)nc(N)c2cc1OC	44*	88
Cc1cc(N2CCCCC2)nc(N2CCOCC2)n1	-6	113
C=CCN1C(=O)/C(=C2\SC(N3CCCCC3)=NC2=O)c2ccccc21	18	96
CC(C)C(=O)/C(C#N)=N/Nc1ccc(F)cc1	-13	8.0*
CCc1nnc(NC(=O)c2nc(S(=O)(=O)Cc3cccc(C)c3)ncc2Cl)s1	·	11
CCCn1cnc2cc(NCc3ccc(Br)cc3)ccc21	5	0.3*
CO[C@@H]1[C@@H](O[C@@H]2O[C@H](C)[C@@H](O[C@H]3C[C@@](C)(O)[C@H](O)[C@H](C)O3)[C@H](N(C)C)[C@H]2O)[C@@H](CC=O)C[C@@H](C)[C@@H](O[C@H]2CC[C@H](N(C)C)[C@@H](C)O2)/C=C/C=C/C[C@H](C)OC(=O)C[C@H]1O	·	21
CC(C)(C)n1ncc2c(=O)n(CC(=O)NC3CCCC3)cnc21	-26	99
CC1CCCCC1n1c(SCC(=O)c2ccc(Br)s2)nnc1-c1cccnc1 (stereo not given)	-2	56
O=C1C(Sc2ccccc2)=C/C(=N/S(=O)(=O)c2cccs2)c2ccccc21	16	0.0*
CC(C)=NNc1nc(Cl)c(C#N)c(Cl)c1Cl	·	6.4*
N#CC1=C(CBr)NC(CBr)=C(C#N)C12CCCCC2	48*	131
O=C(COc1cc(C(F)(F)F)cc(C(F)(F)F)c1)Nc1ccc2c(c1)OCO2	-2	98
CC1(C)SC(c2ccc(C3NC(C(=O)O)C(C)(C)S3)cc2)NC1C(=O)O (stereo not given)	18	92
CN1CCC(N(C)C2CCN(Cc3ccccc3)CC2)CC1	7	96
Cc1[nH]n(-c2nc3ccccc3[nH]2)c(=O)c1C1OC(=O)c2ccccc21 (stereo not given)	11	46
O=c1[nH]cc(F)c(=O)[nH]1	·	-0.5*
Cc1cc(=S)nc(C(C)C)[nH]1	-6	28*
SMILES	S aureus helic	Sa growth 42C
CCn1c(=NC(=O)c2cccc(OC)c2)sc2cccc(OC)c21	5	94
O=C1COc2ccc(C(=O)C[n+]3cccc([O-])c3)cc2N1	-86	99
Cn1ccccc1=S	-2	101
N=C1/C(=C2\Nc3ccccc3S2)CC(=O)N1Cc1ccco1	-24	41
O=C(Nc1ccc(Cl)c(Cl)c1)Oc1ccc(NC(=O)c2ccco2)cc1	-2	3.7*
CCOC(=O)c1cnc(SCC(=O)N2CCCCC2)nc1N	-13	108
NNc1ccc2nc3ccccc3c(=O)n2n1	15	87
N#C/C(=N\Nc1ccc(F)cc1)C(=O)NCC1CCCO1 (stereo not given)	-15	93
Cc1ccc(Cc2c(C)nc3c(-c4ccccc4)c(C)[nH]n3c2=O)cc1	·	108
CCC[C@@H]1C[C@@H](C(=O)N[C@@H]([C@H]2O[C@H](SC)[C@H](O)[C@@H](O)[C@H]2O)[C@H](C)Cl)N(C)C1	·	-0.8*
O=C1NC(=O)c2ccc3c4c(ccc1c24)C(=O)N(c1ccccc1)C3=O	24	5.5*
CCS(=O)(=O)c1oc(-c2ccc(F)cc2)nc1S(=O)(=O)c1ccccc1	·	2.2*
COC(=O)C1=C(N)N(c2ccc(S(N)(=O)=O)cc2)C2=C(C(=O)CCC2)C1c1ccc(OC)cc1 (stereo not given)	6	101
C[C@H]1COc2c(C3(N)CC3)c(F)cc3c(=O)c(C(=O)O)cn1c23	·	-0.9*
CN1C(=O)/C(=C2\SC(N3CCCCCC3)=NC2=O)c2ccccc21	43*	111
C=CCn1c(SCC(=O)Nc2sc3c(c2C(=O)OC)CCC3)nnc1-c1cccnc1	8	100
O=C(NCc1cccnc1)/C(=C\c1cccc(Oc2ccccc2)c1)S(=O)(=O)c1ccccc1	17	-1.3*
CCCC(O)C(C)(C)CO (stereo not given)	-19	98
Cc1ccc(C(=O)CC(c2ccccc2)C(C#N)C#N)cc1 (stereo not given)	-9	48*
Cc1ccc(/C(C#N)=C\c2ccco2)cc1	-1	42*
Cc1nnc(SCC2=C(C(=O)O)N3C(=O)[C@@H](NC(=O)Cn4cnnn4)[C@H]3SC2)s1	·	-0.6*
Cc1occc1C(=O)Nc1cc(C(C)(C)C)on1	-1	115
Cc1ccc2c(=O)cc(CSCC(=O)Nc3nnc(C)s3)[nH]c2c1	·	95
CN(CC(=O)Nc1ccc(F)c(F)c1F)CN1C(=O)C2CC=CCC2C1=O (stereo not given)	7	99
CCCCCS(=O)(=O)c1oc(-c2cccs2)nc1S(=O)(=O)c1ccc(C)cc1	·	88
SMILES	S aureus helic	Sa growth 42C
O=C(OCc1nc2ccsc2c(=O)[nH]1)c1ccc(N2CCCC2=O)cc1	9	86
Oc1c(C(c2ccncc2)N2CCCC2)ccc2cccnc12 (stereo not given)	-2	66
CCc1nnc(NC(=O)c2ccc(S(=O)(=O)N3CC(C)CC(C)C3)cc2)o1 (stereo not given)	6	9.0*
O=C(NCc1cccnc1)c1ccc(Br)cc1	18	·
CC(CNC(=S)Nc1cccc(Cl)c1)CSc1ccc(Cl)cc1 (stereo not given)	4	-0.4*
Cc1cc(N=NC(=O)c2ccccc2)ccc1O	22	0.6*
CCN(Cc1ccccc1)C(=O)Cn1c(=O)n(-c2ccc(C)cc2)c(=O)c2ccccc21	-14	71
CC1(C)Cc2c(sc3nc(=O)n(Cc4ccco4)c(N)c23)CO1	10	99
COc1ccc(-c2nc(Cn3c(SCc4cc(C)ccc4C)nc4ccncc43)c(C)o2)cc1	12	102
CCOC(=O)c1c2c(n3ccccc13)C(=O)c1ccccc1C2=O	-9	9.7*
COc1ccc(CNCC(=O)N2CCN(C(=O)CNCc3ccc(OC)cc3)CC2)cc1	17	127
CO[C@H]1C=CO[C@@]2(C)Oc3c(C)c(O)c4c(O)c(c5c(nc6cc(C)ccn65)c4c3C2=O)NC(=O)C(C)=CC=C[C@H](C)[C@H](O)[C@@H](C)[C@@H](O)[C@@H](C)[C@H](OC(C)=O)[C@@H]1C	·	82
N#Cc1ccc(Cn2c(CS(=O)(=O)c3ccccc3)nc3ccccc32)cc1	9	106
CNc1nc2ccccc2[nH]1	-26	108
Nc1ccc(C(c2ccc(N)cc2)C2NC(=O)c3ccccc32)cc1 (stereo not given)	5	97
CC(C)(C)N1COc2ccc3c4c(oc3c2C1)C(=O)c1ccccc1C4=O	4	50
CCOC(=O)CCC(=O)O[C@H]1[C@H](O[C@@H]2[C@@H](C)[C@H](O[C@H]3C[C@@](C)(OC)[C@@H](O)[C@H](C)O3)[C@@H](C)C(=O)O[C@H](CC)[C@@](C)(O)[C@H](O)[C@@H](C)C(=O)[C@H](C)C[C@@]2(C)O)O[C@H](C)C[C@@H]1N(C)C	·	-0.8*
COc1cc(/C=N/N=C(N)N)ccc1OC(=O)c1ccc(C)cc1	12	-0.7*
C=CCN(CC=C)S(=O)(=O)c1ccc(C(=O)Nc2nnc(-c3ccc(OC)cc3OC)o2)cc1	8	94
O=C(CN1CCN(c2ccccc2F)CC1)C12CC3CC(CC(C3)C1)C2	-5	107
COc1ccc(-c2cc(C(F)F)nc(-n3nc(C)cc3C)n2)cc1	13	107
O=C(Nc1ccccc1)Nc1ccc2snnc2c1	13	14
COC(NC(=O)Nc1nc2ccccc2s1)(C(F)(F)F)C(F)(F)F	3	5.5*
Cc1cc(C)c2c(=O)cc(CSCC(=O)Nc3nnc(C)s3)[nH]c2c1	·	-0.5*
Cn1nnnc1SCCC(=O)Nc1ccccc1	2	92
CC1CN(C(=S)c2ccccc2)CC(C)O1 (stereo not given)	2	105
[N-]=[N+]=c1c(=O)ccc2c(=O)c3ccccc3c(=O)c1=2	13	6.1*
CCCCc1ccc(Nc2cc(C)nc(-n3nc(C)cc3C)n2)cc1	·	22
CCCCC1=NN2C(=N)/C(=C\c3cccn3-c3ccc(OC)c(Cl)c3)C(=O)N=C2S1	-20	60
Cc1ccc2c(c1)N(CC(=O)NC(C)C)C(=O)c1cccnc1O2	6	103
